Screening data deposited in PubChem by National Center for Advancing Translational Sciences (NCATS).
ALDH1A1 inh – inhibitors of human aldehyde dehydrogenase 1A1. Potency, µM (doses to about 75.3 µM), for the others: at the top dose activity, negative = inhibition, most hits filed as inhibitors. P00352. 220,000 tested, 7.3% active. Purified ALDH1A1, NADH fluorescence, propionaldehyde substrate;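 also: potency is read from the fitted curve at half-maximal effect; plate controls were no enzyme wells and a reference inhibitor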
HPGD block – blocks human HPGD enzyme activity | P15428 | AID 894 | purified HPGD, NADH fluorescence kinetic, PGE2 substrate | Potency, µM, for the others: at the highest dose activity change, negative = inhibition, usual class: inhibitors | 150,000 tested, 4.3% active; also: potency is read from the fitted curve at half-maximal effect
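20 nM HPGD preincubated 15 min at room temperature with compound in 50 mM Tris-HCl pH 8, 0.01% Tween 20. Started with 1 mM NAD+ and 30 uM prostaglandin E2; NADH fluorescence (360/450 nm) read 5 times over 30-s intervals, last minus first.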
IMPase Li cell – membrane-permeable IMPase blocker, potentiated with lithium; 210,000 tested, 0.35% active; Potency, µM (highest dose often 59.4 µM), inactives show top-dose activity, negative = IMPase inhibition, hits mostly inhibitors; AID 1457; CHO-M1 cells, IP1 TR-FRET (IP-One), carbachol + lithium; active = well fitted curve in the direction sought with a large enough effect; inconclusive = small, poorly fitted or top-dose-only effect, or another doubt; inactive = no such curve, though single readings can be large; an effect the other way counts as inactive or inconclusive;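 also: IP1 builds up when IMPase is blocked and the TR-FRET signal falls; potency is read from the fitted curve at half-maximal effect; plate controls were basal vehicle for no effect and high inhibitor control for full effect; nearly all actives have a fitted effect of over 50% in size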
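Concentration–response in CHO-M1 cells, lithium-potentiated; 30 min at 37C. IP1 detected by competitive TR-FRET after 10 min lysis at RT. Hill-fitted AC50.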
IMPase inh – cell-permeable inhibitors of inositol monophosphatase (IMPase); P97697; CHO-M1 cells, IP1 accumulation, HTRF TR-FRET ratio; inhibition (IP1 accumulation), % at 46.1 µM; 120,000 tested, under 10 active; AID 901; active = well fitted curve in the direction sought with a large enough effect in the signal ratio, not every such curve was filed as active; inconclusive = small, poorly fitted or top-dose-only effect, or a change in a side signal; inactive = no such curve, though single readings can be large or run the other way; the % refers to the signal ratio;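 also: cells stimulated with carbachol in lithium chloride buffer; plate controls were DMSO basal wells for no effect and reference inhibitor wells for full effect; higher means more IMPase inhibition seen as more IP1 and lower FRET ratio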
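The IP-One HTRF competitive assay in carbachol-stimulated CHO-M1 cells quantifies cellular IP1. Compounds spanned up to 46 uM final, and activity is expressed as AC50 from concentration-response fits of the ratio and donor data.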
ALOX12 inhib – blocks human 12-lipoxygenase activity. P18054. purified 12-hLO, xylenol orange hydroperoxide absorbance. Potency, µM (highest dose often 57.1 µM), inactives show at the highest dose activity change, negative = inhibition, hits mostly inhibitors. 150,000 tested, 0.12% active. AID 1452; active = well fitted curve in the direction sought with a large enough effect; inconclusive = small, poorly fitted or top-dose-only effect, or another doubt; inactive = no such curve, though single readings can be large; an effect the other way counts as inactive or inconclusive; also: potency is read from the fitted curve at half-maximal effect; nearly all actives have a fitted effect of over 55% in size
Target sequence (P18054 whole entry, looked up): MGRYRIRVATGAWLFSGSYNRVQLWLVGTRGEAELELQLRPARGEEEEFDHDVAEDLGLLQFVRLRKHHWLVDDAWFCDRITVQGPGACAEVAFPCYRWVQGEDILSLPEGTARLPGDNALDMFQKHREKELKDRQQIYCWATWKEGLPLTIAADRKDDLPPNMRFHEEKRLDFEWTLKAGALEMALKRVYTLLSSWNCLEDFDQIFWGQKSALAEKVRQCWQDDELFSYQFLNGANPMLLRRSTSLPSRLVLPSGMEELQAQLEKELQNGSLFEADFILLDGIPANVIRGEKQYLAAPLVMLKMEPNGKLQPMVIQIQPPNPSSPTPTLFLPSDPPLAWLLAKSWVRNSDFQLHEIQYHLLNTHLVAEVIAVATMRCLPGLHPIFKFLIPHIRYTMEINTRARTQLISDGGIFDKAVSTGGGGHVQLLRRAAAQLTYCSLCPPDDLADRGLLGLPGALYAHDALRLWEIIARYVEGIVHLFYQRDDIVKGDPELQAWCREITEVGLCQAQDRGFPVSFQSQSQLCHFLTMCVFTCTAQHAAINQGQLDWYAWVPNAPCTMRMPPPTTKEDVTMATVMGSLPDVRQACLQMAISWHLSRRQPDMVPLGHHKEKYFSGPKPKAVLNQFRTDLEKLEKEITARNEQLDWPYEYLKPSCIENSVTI
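150 nM 12hLO, 25 mM Hepes pH 7.0 + 0.01% Triton X-100; cpd preinc 15 min RT; 40 uM arachidonic acid, 30 min RT; Fe-XO 30 min; A573/A405 ratio as read-out.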
PNC inhibitor – blocks assembly of the perinucleolar compartment. PC3M PTB-GFP, PNC prevalence imaging, 16 h; hits give low values. activity change (PNC), negative = inhibition, % at 10 µM. 140,000 tested, 3.1% active;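 active = readout at or below -70, meaning at least 70% loss of cells showing the perinucleolar compartment, a nuclear body marking cancer cells; inconclusive = readout between -30 and a set limit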;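 also: plate controls were DMSO wells for no effect and camptothecin positive control wells for full effect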
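Read-out is percentage of cells bearing a perinucleolar compartment, from automated 20x imaging of fixed, Hoechst-stained PC3M PTB-GFP cells. Cells were seeded 4 h, then exposed 16 h to compound (23 nl of library stock) in duplicate plates.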
Numbers without * were called inactive; u = inconclusive; x = not tested or not shown; [ ] = dose if it differs, or a comment. A selection: hits, their analogues and other compounds. The true share with any hit is near 11%. Unless noted, calls follow the shape of the dose curve; as a rule, active = well fitted inhibition curve with a large enough effect (not every such curve was filed as active); inconclusive = small, poorly fitted or top-dose-only effect, or another doubt; inactive = no such curve, though single readings can be large or run the other way. Unless noted, % is scaled to controls: 0 for no effect and ±100 for the full control effect.

SMILES	ALDH1A1 inh	HPGD block	IMPase Li cell	IMPase inh	ALOX12 inhib	PNC inhibitor
CCCCCn1c(CN2CCN(CCO)CC2)nc2c1c(=O)n(C)c(=O)n2C	u	-0.2%	19.3%[38.3 µM]	-2.6	1.5%	6.4
CCCCOC(=O)c1ccc(NC(=O)/C(C#N)=C/c2ccc(-c3ccccc3)o2)cc1	x	x	x	-15.4	x	x
NNC(=O)c1ccc[n+](CCc2ccccc2)c1	0.7%[13.5 µM]	-6.9%	6.0%	x	2.8%[11.4 µM]	x
Nc1nnc(CCS(=O)(=O)c2ccc(Cl)cc2)s1	7.4%	-7.4%	12.0%[38.3 µM]	10.5	0.1%	u
COc1ccc(CNC(=O)c2ccc3c(c2)NC(=O)C(C)S3)cc1 (centres undefined)	10µM*	x	x	x	x	x
CCCCC#CC1C=CC(Oc2cc(OC)c(OC)c(OC)c2)C(CO)O1 (centres undefined)	-13.9%[13.5 µM]	x	x	x	x	x
Oc1ccccc1-c1cc(-c2ccco2)[nH]n1	14.1µM*	u	19.2%[38.3 µM]	-2.2	-26.5%	24.1
Cc1nc(NC(=O)c2ccccc2[N+](=O)[O-])sc1C(=O)N(C)C	4.5%	22.4µM*	0.7%	x	0.3%	14.6
COCC1CCN(Cc2nc(-c3cccs3)no2)C1 (centres undefined)	28.2µM*	x	-2.1%	x	x	x
CC(C)C[C@@H](CC(=O)N[C@@H](CCCN)CC(=O)N[C@@H]1CCCC[C@H]1C(=O)N[C@H](CC(=O)N[C@@H](CCC(=O)O)CC(=O)O)CC(C)C)NC(=O)[C@@H]1CCCC[C@H]1N	-16.2%	-9.1%	4.0%	x	0.1%	x
Cc1ccc(N=C/C(C(=O)C(F)(F)F)=C(\O)c2ccco2)cc1Cl	2.24µM*	x	x	-3.1	-0.9%	-19.2
COCCn1c(=O)c(-c2ccc(F)cc2)nc2cnc(Nc3cccc(OC)c3)nc21	13.9%	x	6.7%	x	x	x
CCc1c(C)nc(SCC(=O)Nc2ccc3c(c2)OCCO3)[nH]c1=O	11.2µM*	x	-4.3%	x	x	x
Cc1cccc(CNc2cc(-c3ccccc3C)ncn2)c1	u	15.8µM*	8.0%	x	-5.9%	x
O=Cc1ccc(N2CCCCCC2)cc1	0.0562µM*	-29.7%	4.5%[38.3 µM]	-3.3	-9.2%	-5.0
CN(C)c1ccc(/C=C(/C#N)C(=O)NCc2ccccc2)o1	u	-10.6%	9.6%	x	-3.9%	-83.2*
O=C(ON=C1CCN(S(=O)(=O)c2ccccc2)CC1)c1ccccc1	0.6%	5.0%	4.2%[38.3 µM]	0.6	0.9%	u
CC1CC1C(=O)Nc1nc(-c2ccccc2)cs1 (centres undefined)	10µM*	-19.8%	17.3%[38.3 µM]	-4.1	-2.0%	38.2
CC1OC(OC2C(CO)OC(OC3C(CO)OC(O)C(O)C3O)C(O)C2O)C(O)C(O)C1NC1C=C(CO)C(O)C(O)C1O (centres undefined)	u	-14.9%	17.0%	x	24.9%	x
O=C(CSc1nc2ccccc2s1)NNC(=O)Nc1ccc(Cl)c(Cl)c1	1.8%	-5.6%	7.8%	-4.6	2.9%	u
N#Cc1c(/N=C/C=C/c2ccccc2)sc2c1CCCC2	7.94µM*	22.4µM*	-3.2%[38.3 µM]	-1.8	-10.5%	20.5
COc1cc(NS(=O)(=O)c2ccc(NC(=O)c3ccccc3C(=O)O)cc2)nc(OC)n1	x	x	x	5.4	x	x
CC(C)=C1CCC(C)CC1=O (centres undefined)	1.4%	-9.1%	9.8%	x	-7.4%	x
CC(C)(C)OC(=O)N1CCC(C(=O)N2CCOCC2)CC1	1.7%	-4.0%	-14.4%[38.3 µM]	9.8	-3.5%	26.9
CCOC(=O)C1=C(C)OC(N)=C(C#N)C1c1ccccc1 (centres undefined)	22.4µM*	x	5.9%	x	x	x
SMILES	ALDH1A1 inh	HPGD block	IMPase Li cell	IMPase inh	ALOX12 inhib	PNC inhibitor
Cc1nc(NC(=O)c2ccc(F)cc2)sc1C(=O)Nc1ccc2c(c1)CCC2	u	u	22.4µM*	-4.0	1.6%	u
COc1cccc(/C=c2\sc3nc(-c4cccs4)nn3c2=O)c1OC	3.6%	14.1µM*	4.2%[38.3 µM]	6.8	-7.8%	u
N#Cc1ccc(CN2CC3(CCN(C(=O)c4cccc(F)c4)CC3)C2)cc1	u	-6.0%	17.5%	x	3.3%	x
O=C(Nc1ccc(Oc2ccccc2)cc1)C1CC1	4.6%	x	6.6%	x	x	x
CC(C(=O)Nc1ccccc1-c1ccccc1)N1CCN(Cc2ccccc2)CC1 (centres undefined)	14.1µM*	x	14.8%	x	x	x
Cc1[nH]c2ccccc2c1C(=O)CN1CCN(C2CCCCC2)CC1	12.6µM*	-7.6%	27.2%[38.3 µM]	12.2	-10.3%	u
CC(C)CC(c1nnnn1C1CCCC1)N1CCN(C(=O)c2ccco2)CC1 (centres undefined)	8.91µM*	-6.0%	36.0%[38.3 µM]	3.8	-2.5%	0.6
COc1ccc(C2OCC3(COC(C)=O)C(C)C=C(C)C2C3C)cc1 (centres undefined)	5.2%	-2.1%	17.5%	5.3	-2.7%	x
C=C/C(=C\C)C[C@@H](CC(=O)N[C@@H](CCC(=O)O)CC(=O)O)NC(=O)[C@@H]1CNCC[C@H]1NC(=O)C[C@@H](NC(=O)C[C@H](Cc1ccccc1)NC(=O)[C@@H]1CCCC[C@H]1N)C(C)C	8.4%	-4.9%	15.7%	x	5.2%	x
CC1=NN(Cc2c(C)nn(Cc3ccccc3)c2C)C(C)(C)C1	0.9%	x	u	x	x	x
COC(=O)c1cc(OC)c(OC)cc1NC(=O)CSc1nnnn1Cc1ccccc1	12.6µM*	u	14.2%[38.3 µM]	-0.7	-4.7%	20.6
O=C(CC1=NCCNC(c2ccccc2)C1)c1ccccc1O (centres undefined)	17.8µM*	25.1µM*	-10.4%[38.3 µM]	4.4	u	31.1
CN(C(=O)CSc1nc2ccc(Br)cc2c(=O)n1Cc1ccco1)C1CCS(=O)(=O)C1 (centres undefined)	12.6µM*	x	x	x	x	x
C/C(=N\Nc1nc(C)c(C)s1)c1ccc([N+](=O)[O-])cc1	12.6µM*	x	23.7%	x	x	x
O=c1c(CCc2ccccc2)nc2cnc(Oc3ccccc3)nc2n1C[C@H]1CCCO1	u	-6.6%	-4.9%	x	12.6%	x
Cc1cccc(C)c1OCc1nc2c3c(-c4ccccc4)c(-c4ccccc4)oc3ncn2n1	x	x	x	-1.7	x	x
C=CCC1(NC(C)c2ccccc2)CCCCC1 (centres undefined)	8.5%	-7.1%	2.1%	x	-4.0%	-113.3*
Cc1cc(C(=O)OCC(=O)c2cccs2)c2ccccc2n1	u	x	7.3%	x	x	x
COC(=O)[C@@H]1C[C@H]1[C@@H](NS(=O)(=O)c1ccc(-c2ccccc2)cc1)c1ccccc1	-4.7%	-6.5%	3.4%	x	0.6%	x
O=C(c1ccccc1)c1ccc(N2CCOCC2)c(NC(=O)c2ccco2)c1	31.6µM*	-17.4%	14.8%	u	-0.6%	0.1
COc1cc(C2SCCCCCCCCCCSC(c3ccc(O)c(OC)c3)SCCCCCCCCCCS2)ccc1O (centres undefined)	7.9%[13.5 µM]	-3.3%	-15.8%	x	0.2%[11.4 µM]	x
